In PubChem BioAssay (EPA / NIEHS):
Values joined by “and” are separate entries in the source; they are usually repeats but may differ in a detail not shown here. Equal entries are not always repeated. Some structures have more than one record in an assay (separate samples or runs), and their calls can disagree. Active and inactive are the calls of the source. How the source made its calls: active means hit-call score of the fitted dose curve at least 0.9, where 1 is the maximum; inactive means score below 0.9.

Read-out: Monocyte Chemoattractant Protein-1 (MCP1), CCL2 (gene 6347)
Assay: BSK_4H_MCP1: BioMAP Diversity Plus: 4H Assay for Monocyte Chemoattractant Protein-1 (MCP1) Biomarker Activity (AID 2283018)
Conditions: primary human endothelial cells (HUVEC); actives raise or lower the signal
How it was run: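 Endothelial cells from umbilical vein were treated with test chemical, then after 24 h MCP-1 levels were quantified by ELISA; endpoint values came from bidirectional fitting with DMSO as baseline of activity.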

Compound	outcome	AC50
CS(=O)(=O)c1ccc(C2=C(c3ccccc3)C(=O)OC2)cc1	inactive	–
CCOC(=O)C(C#N)=C(c1ccccc1)c1ccccc1	inactive	1 µM (active)
CC1(C)CCC[C@]2(C)[C@H]3CCO[C@]3(C)CC[C@@H]12	inactive	–
O=C1OC[C@H](Cc2cccc(O)c2)[C@H]1Cc1cccc(O)c1	inactive	–
O=C(Nc1ccc2c(O)c(N=Nc3ccc(N=Nc4ccc(S(=O)(=O)O)cc4)cc3)c(S(=O)(=O)O)cc2c1)c1ccccc1	inactive	–
C1=CC2C3C=CC(C3)C2C1 (stereo not drawn)	inactive	–
COc1cc(Cl)c(OC)cc1N	inactive	–
C=C(C)[C@H]1CC=C(C)C(=O)C1	inactive	–
c1ccc(CCc2ccccc2)cc1	–	32.1 µM (active)
CC(=O)c1c(C)c([N+](=O)[O-])c(C(C)(C)C)c([N+](=O)[O-])c1C	inactive	–
CC(C=O)Cc1ccc(C(C)(C)C)cc1 (stereo not drawn)	–	20 µM (active)
CCCCCC(C=O)=Cc1ccccc1	–	27.8 µM (active)

Read-out: Human Leukocyte Antigen - DR isotype (HLADR), HLA-DRA (gene 3122)
Assay: BSK_3C_HLADR: BioMAP Diversity Plus: 3C Assay for Human Leukocyte Antigen - DR isotype (HLADR) Biomarker Activity (AID 2283019);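 on outcome: ELISA of cell-surface HLA-DR on HUVEC 24 h after dosing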
Conditions: primary human endothelial cells (HUVEC); actives raise or lower the signal
How it was run: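 HUVEC monoculture, HLA-DR measured by ELISA 24 h after chemical dosing. Fitted bidirectionally against DMSO baseline; parallel SRB staining assessed cytotoxicity, with 3C proliferation read by SRB at 48 h.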

Compound	outcome	AC50
CS(=O)(=O)c1ccc(C2=C(c3ccccc3)C(=O)OC2)cc1	inactive	–
CCOC(=O)C(C#N)=C(c1ccccc1)c1ccccc1	inactive	–
CC1(C)CCC[C@]2(C)[C@H]3CCO[C@]3(C)CC[C@@H]12	–	33.8 µM (active) and 34.7 µM (active)
O=C1OC[C@H](Cc2cccc(O)c2)[C@H]1Cc1cccc(O)c1	inactive	–
O=C(Nc1ccc2c(O)c(N=Nc3ccc(N=Nc4ccc(S(=O)(=O)O)cc4)cc3)c(S(=O)(=O)O)cc2c1)c1ccccc1	inactive	–
C1=CC2C3C=CC(C3)C2C1 (stereo not drawn)	inactive	–
COc1cc(Cl)c(OC)cc1N	inactive	–
C=C(C)[C@H]1CC=C(C)C(=O)C1	inactive	–
c1ccc(CCc2ccccc2)cc1	–	15.3 µM (active)
CC(=O)c1c(C)c([N+](=O)[O-])c(C(C)(C)C)c([N+](=O)[O-])c1C	inactive	–
CC(C=O)Cc1ccc(C(C)(C)C)cc1 (stereo not drawn)	–	30.3 µM (active)
CCCCCC(C=O)=Cc1ccccc1	–	36.6 µM (active)

Read-out: Interleukin-8 (IL8), CXCL8 (gene 3576)
Assay: BSK_3C_IL8: BioMAP Diversity Plus: 3C Assay for Interleukin-8 (IL8) Biomarker Activity (AID 2283020)
Conditions: primary human endothelial cells (HUVEC); actives raise or lower the signal
How it was run: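 Endothelial primary cells of human umbilical vein origin are dosed with chemical; after 24 h the IL-8 biomarker is measured by ELISA, and concentration–response is fitted in both directions versus DMSO.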

Compound	outcome	AC50
CS(=O)(=O)c1ccc(C2=C(c3ccccc3)C(=O)OC2)cc1	inactive	–
CCOC(=O)C(C#N)=C(c1ccccc1)c1ccccc1	inactive	–
CC1(C)CCC[C@]2(C)[C@H]3CCO[C@]3(C)CC[C@@H]12	–	31.5 µM (active) and 35.4 µM (active)
O=C1OC[C@H](Cc2cccc(O)c2)[C@H]1Cc1cccc(O)c1	inactive	–
O=C(Nc1ccc2c(O)c(N=Nc3ccc(N=Nc4ccc(S(=O)(=O)O)cc4)cc3)c(S(=O)(=O)O)cc2c1)c1ccccc1	inactive	20 µM (active)
C1=CC2C3C=CC(C3)C2C1 (stereo not drawn)	inactive	–
COc1cc(Cl)c(OC)cc1N	inactive	–
C=C(C)[C@H]1CC=C(C)C(=O)C1	inactive	–
c1ccc(CCc2ccccc2)cc1	–	25.8 µM (active)
CC(=O)c1c(C)c([N+](=O)[O-])c(C(C)(C)C)c([N+](=O)[O-])c1C	inactive	–
CC(C=O)Cc1ccc(C(C)(C)C)cc1 (stereo not drawn)	inactive	–
CCCCCC(C=O)=Cc1ccccc1	–	28.8 µM (active)
